Active and inactive are the calls of the source. Entries that show only a call come without a potency. Calls follow the shape of the full dose curve.
molecular target: Thyrotropin-releasing hormone receptor (Homo sapiens) (UniProt P34981); test: qHTS assay to identify small molecule agonists of the thyrotropin-releasing hormone receptor (TRHR) signaling pathway (AID 1346891); details: TRHR-HEK293 calcium fluorescence, agonist mode; series mostly up to 57.6 µM
Summary of the method: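 Readout was intracellular calcium fluorescence in TRHR-Hek293 cells. Cells were incubated 18 h, dye-loaded 2 h at 37 °C, and treated with compound in agonist mode.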

Thyrotropin-releasing hormone receptor (Homo sapiens), sequence (P34981 whole entry, looked up): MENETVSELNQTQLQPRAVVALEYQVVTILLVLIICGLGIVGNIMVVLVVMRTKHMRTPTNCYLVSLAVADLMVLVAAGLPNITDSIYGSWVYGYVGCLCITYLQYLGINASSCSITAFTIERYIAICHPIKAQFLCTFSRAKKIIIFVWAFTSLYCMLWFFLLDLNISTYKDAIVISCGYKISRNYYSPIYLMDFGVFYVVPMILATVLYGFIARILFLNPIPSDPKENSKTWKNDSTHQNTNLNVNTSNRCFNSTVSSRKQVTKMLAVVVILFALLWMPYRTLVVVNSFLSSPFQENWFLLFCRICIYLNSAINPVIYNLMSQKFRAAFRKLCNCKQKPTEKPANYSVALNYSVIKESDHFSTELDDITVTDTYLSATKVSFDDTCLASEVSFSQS

Question: For `CCN(C(=O)c1cc(C)cc(OC[C@H](C)Nc2ccncc2)c1)C(C)C`, which Potency is on record?
Answer: inactive

Question: With `CCCCCCCCCCCC[N+](C)(C)CCCCCCCCCCCC` as the compound, how does the Potency read?
Answer: inactive

Question: For `CCCCN1C(=O)[C@@H]([C@H](O)C2CCCCC2)NC(=O)C12CCN(Cc1ccc(Oc3ccc(C(=O)O)cc3)cc1)CC2`, which Potency is on record?
Answer: inactive

Question: With `CS(=O)(=O)CCNCc1ccc(-c2ccc3ncnc(Nc4ccc(OCc5cccc(F)c5)c(Cl)c4)c3c2)o1` as the compound, how does the Potency read?
Answer: inactive

Question: How did the Potency turn out when `O=CC=C(c1ccccc1)c1ccccc1` was run?
Answer: inactive

Question: For `O=C(Nc1cccc([N+](=O)[O-])c1)c1cc2ccccc2cc1O`, which Potency is on record?
Answer: inactive

Question: Which Potency does the source give for `Oc1c(Cl)cc(Cl)c2cccnc12` here?
Answer: inactive

Question: How did the Potency turn out when `CC(=O)S[C@@H]1CC2=CC(=O)CC[C@]2(C)[C@H]2CC[C@@]3(C)[C@@H](CC[C@@]34CCC(=O)O4)[C@H]12` was run?
Answer: inactive

Reference: PubChem BioAssay (Tox21)
